# Compound activity (PubChem BioAssay)
# An excerpt weighted towards active compounds, which were near 1.5% of everything screened.
# eLon inh – inhibitors of E. coli Lon protease | actives 0.42% (n = 360,000) | purified E. coli Lon protease, fluorescence polarization | inhibition, % at 7.94 µM | P0A9M0; in the data active = inhibition above about 13%, passing the limit was not always enough
# MEX-5 binding – C. elegans MEX-5 TCR-2 RNA binding activity. AID 1832. Q9XUB2. actives 0.38% (n = 300,000). MEX-5/FITC-TCR2 RNA binding, fluorescence polarization; active compounds read low. activity score (negative = inhibition of binding), % at 10 µM;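 active = inhibition past about -25% in most replicates, and total fluorescence under double the plate's negative control median, limit read from the data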
# MCL1-BIM inh – MCL1-BIM-BH3 interaction inhibition (human); GST-MCL1 / FITC-Bim-BH3 fluorescence polarization; inhibition, % at 10.9 µM; actives 0.68% (n = 320,000); AID 2057;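 active = inhibition above the mean inhibition of all tested compounds plus 3 SD, set per campaign, cut at about 40% in these data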;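 note: higher means more loss of mP so more displacement of Bim peptide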
# EBV gp42 block – EBV gp42 inhibition | Q1HVG2 | Fluorescence polarization binding assay, mP read-out | inhibition, % (tested at 21.74 µM) | actives 0.42% (n = 220,000) | AID 1085; in the data active = inhibition above about 50%
# BCLXL inh – Bcl-xL (human) inhibition. AID 2129. GST-Bcl-xL / FITC-Bim BH3 peptide fluorescence polarization. inhibition, % at 10.9 µM. actives 0.7% (n = 320,000);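 active = inhibition above the mean of all tested compounds plus 3 SD, cutoff set per campaign, cut at about 30% in these data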;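 note: inhibitors lower millipolarization by displacing the labeled peptide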
# GLD-1 TGE inh – GLD-1-TGE RNA interaction inhibition (C. elegans); purified GLD-1 + fluorescein TGE RNA, fluorescence polarization; inhibition, % at 5.96 µM; actives 0.44% (n = 320,000);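 active = percent inhibition above a per-plate cutoff, the plate mean of test compounds plus 3 SD, cut at about 30% in these data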
# Target sequence (Q17339 whole entry, looked up): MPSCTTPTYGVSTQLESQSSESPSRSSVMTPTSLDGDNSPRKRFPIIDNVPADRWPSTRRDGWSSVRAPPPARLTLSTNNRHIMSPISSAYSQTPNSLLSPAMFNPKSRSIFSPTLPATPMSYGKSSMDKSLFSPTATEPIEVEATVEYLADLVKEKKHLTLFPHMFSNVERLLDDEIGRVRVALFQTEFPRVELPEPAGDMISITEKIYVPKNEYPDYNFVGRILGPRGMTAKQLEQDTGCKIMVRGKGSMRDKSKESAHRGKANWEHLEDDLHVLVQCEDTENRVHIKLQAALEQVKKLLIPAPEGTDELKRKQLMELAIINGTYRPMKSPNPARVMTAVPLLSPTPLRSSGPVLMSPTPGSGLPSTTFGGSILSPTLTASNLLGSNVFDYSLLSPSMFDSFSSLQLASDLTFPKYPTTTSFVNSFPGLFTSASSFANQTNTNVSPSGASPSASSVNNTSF
# A number is an active result; – = inactive; · = no result given.
SMILES,eLon inh,MEX-5 binding,MCL1-BIM inh,EBV gp42 block,BCLXL inh,GLD-1 TGE inh
Cc1cc(C(=O)N/N=C2\CCCC(=O)C2)c2ccccc2n1,–,–,–,–,–,74
CCN(CC)S(=O)(=O)c1cccc(C(=O)N/N=C/c2cccc(O)c2O)c1,–,–,–,–,–,–
O=C(NCCc1ccccc1F)C1CCCN1S(=O)(=O)c1ccc2ccccc2c1 (stereo not drawn),–,–,–,–,40,–
CCC(C)N1C(=O)/C(=C/c2c(NCCCOC(C)C)nc3c(C)cccn3c2=O)SC1=S (stereo not drawn),–,·,–,129.8,–,–
CC1CN(C2CC(C)(C)NC(C)(C)C2)CCC1=O (stereo not drawn),–,-48,–,–,–,–
CCN1CCN(CCC(=O)Nc2cccc(C)c2)CC1,–,–,–,·,31.9,–
O=C(N/N=C/c1oc(O)c2ccccc12)c1ccccc1O,–,-33.9,–,–,–,–
CN(C)c1ccc(N/C=C/C(=O)C(C)(C)C)cc1,–,–,–,–,32,–
C[C@H](O)[C@H](O)[C@H]1CNc2nc(N)[nH]c(=O)c2N1,–,–,–,·,33,–
O=C1c2ccccc2C(=O)c2c1cccc2N1CCCC1,–,–,–,–,–,–
N#C/C(=C/C1=C(N2CCOCC2)C(=C/c2ccccc2)/CC1)C(=O)Nc1ccccc1F,–,·,·,·,·,·
Cc1ccc(/C=C/C(=O)c2c(C)cc(C)[nH]c2=O)cc1,–,–,–,–,–,–
Cc1ccn2c(CNCc3cnn(C)c3)c(C(=O)N3CCCCCC3)nc2c1,–,·,–,·,67,–
O=C(Nc1ccc2nc(-c3ccco3)c(-c3ccco3)nc2c1)NC1CC1,–,–,·,–,·,·
Cc1[nH]nc2c1C1(CCN(Cc3ccccc3)CC1)C(C#N)=C(N)O2,–,–,–,–,40,–
O=C(CSc1ccccc1)N(c1ccc(Br)cc1)c1nccs1,–,–,–,–,–,–
COc1ccc(-c2cn[nH]c2-c2ccc(OCC(=O)NN)cc2O)cc1OC,–,-46,–,·,–,–
CN(C)c1ccc(-c2nnc(-c3ccc(S(=O)(=O)C(F)F)cc3)o2)cc1,–,-33.7,–,–,–,–
O=C(NCc1nc2ccccc2[nH]1)C1=C[C@H](c2ccc(C(F)(F)F)cc2)C[C@H](OCCCCO)O1,–,–,–,·,–,–
CCCNC(=O)NC(=O)CN1C(=O)NC(C)(c2ccc3ccccc3c2)C1=O (stereo not drawn),–,–,–,·,–,–
CC(C)N=C1NN=C(c2ccc(Cl)c(Cl)c2)CS1,–,–,·,–,·,·
CC(=O)c1ccc(Nc2c3c(nc4ccccc24)CCCC3)cc1,–,–,–,86,–,–
O=C(NCCCO)Nc1ccc2nc(-c3ccco3)c(-c3ccco3)nc2c1,·,·,158.4,66.9,119.5,53.6
Cc1ccccc1Cn1ccc(NC(=O)c2cnn3c2NC(c2ccccc2)CC3C(F)(F)F)n1 (stereo not drawn),22,–,–,–,–,–
COC/C=C/C1=CC2=CC(=O)C(C)(OC(=O)c3cnc4ccccc4n3)C(=O)C2=CN1c1ccc(CO)cc1 (stereo not drawn),·,–,91.2,·,–,–
SMILES,eLon inh,MEX-5 binding,MCL1-BIM inh,EBV gp42 block,BCLXL inh,GLD-1 TGE inh
Cc1ccc(Cn2nc(C)c(C(=O)NCC(c3ccc(F)cc3)N3CCOCC3)c2Cl)cc1 (stereo not drawn),–,·,–,·,–,–
N#CCC(N)=C(C#N)C#N,–,-38,–,–,–,–
O=C(NC1CCCC1)c1ccc(COc2ccccc2Br)o1,–,–,–,·,–,–
Cc1cccc(/C=C2\Oc3cc(OS(C)(=O)=O)ccc3C2=O)c1,–,–,–,–,–,–
CN(C)c1ccc(N=Cc2nc(-c3ccccc3)oc2O)cc1,–,-64,–,166,–,–
Cc1cnn(C(=O)c2cc(-c3ccccn3)nc3ccc(Cl)cc23)c1,–,–,–,–,31,–
CN1CCCN(S(=O)(=O)c2ccccc2)c2nc3ccccc3nc21,–,·,·,·,·,·
O=S(=O)(c1ccc(F)cc1)N1CCN(S(=O)(=O)c2cccs2)CC1,–,–,–,·,–,–
O=C(O)c1ccc2nc(-c3ccco3)c(-c3ccco3)nc2c1,–,-28.8,·,–,·,·
CC(C)Cc1nn2c(N)c(/C=C3\C=Nc4ccccc43)c(=O)nc2s1,–,-46,–,–,–,–
CCOC(=O)C1=C(CSc2nc3c(cc2C#N)CN(C)CC3)OC(N)=C(C#N)C1c1ccc(F)cc1 (stereo not drawn),–,–,43,–,39,–
CN(C)c1ccc(C(=O)/C=C/c2cccnc2)cc1,–,–,–,·,–,–
N=c1c(C(=O)NCc2ccco2)cc2c(=O)n3ccccc3nc2n1CCc1ccccc1,–,–,–,–,32,–
